Records with an inconclusive call do not appear. Active and inactive are the calls of the source. The call rests on the fitted dose curve; in most records, active means well fitted inhibition curve with a large enough effect in the repeat runs; inconclusive means weak or mixed curves; inactive means no such curve, though single readings can be large or run the other way.
On the % scale 0 is the no-effect control and ±100 the full control effect; potency means the concentration at half of the fitted maximal effect.

Sequence of Cytochrome P450 2C9 (Homo sapiens) (P11712 whole entry, looked up): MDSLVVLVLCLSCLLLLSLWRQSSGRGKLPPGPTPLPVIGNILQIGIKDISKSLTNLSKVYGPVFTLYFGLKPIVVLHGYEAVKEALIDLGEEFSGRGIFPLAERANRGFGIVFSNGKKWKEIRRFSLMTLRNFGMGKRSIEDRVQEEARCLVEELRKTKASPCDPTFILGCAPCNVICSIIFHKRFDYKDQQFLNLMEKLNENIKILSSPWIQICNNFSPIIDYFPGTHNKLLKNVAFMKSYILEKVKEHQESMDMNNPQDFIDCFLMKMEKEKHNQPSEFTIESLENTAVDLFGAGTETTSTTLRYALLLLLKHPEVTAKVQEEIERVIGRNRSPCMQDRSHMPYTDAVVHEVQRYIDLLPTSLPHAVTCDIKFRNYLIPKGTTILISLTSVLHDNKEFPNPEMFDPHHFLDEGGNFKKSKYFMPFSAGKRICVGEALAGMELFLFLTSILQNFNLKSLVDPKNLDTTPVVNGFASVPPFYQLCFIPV

This experiment has as its target Cytochrome P450 2C9 (Homo sapiens) (UniProt P11712). Kind of experiment: Cytochrome P450 Family 2 Subfamily C Member 9 (CYP2C9) small molecule antagonists: luciferase reporter qHTS assay (AID 1671198). Further: nearly all actives have a fitted effect of over 50% in size. As to conditions: P450-Glo CYP2C9 enzyme assay, luciferin luminescence; series mostly up to 115 µM; activity change, negative = inhibition: at the top concentration. From the text:
U.S. Tox21 Program National Center for Advancing Translational Sciences [NCATS] U.S. Environmental Protection Agency [EPA] National Institutes of Environmental Health Sciences [NIEHS] National Toxicology Program [NTP] U.S. Food and Drug Administration [FDA] Tox21 Assay Overview: Cytochrome P450 (CYP) enzymes are membrane-bound hemeproteins that play a key role in metabolism of drugs and xenobiotics. Evaluation of the effect of chemicals on CYP isozymes is useful to minimize the adverse drug reactions and toxicities in drug development process. Tox21 chemicals were tested for their effect on CYP enzyme activities by using P450-Glo (TM) screening systems (Promega Corporation, Madison, WI). These systems provide a luminescent method containing proluciferin substrates and are converted to luciferin products by CYP isozymes. The luciferin products formed are detected with a luciferin detection reagent, and the amount of light produced is proportional to CYP activity. P450-Glo (TM) CYP2C9 screening system (Catalog. No. V9790) was used to detect the compounds that interfere in CYP2C9 activity.
Tox21 Assay Protocol Summary: Two ul of enzyme-substrate mix was dispensed into medium binding white/solid 1536-well plates (Greiner Bio-One North America Inc., Monroe, NC) using a BioRaptr Flying Reagent Dispenser (FRD, Beckman Coulter, Brea, CA). […] The assay plates were incubated at room temperature for 10 min. Then 2 ul of NADPH regeneration solution was added to each well of the assay plates using an FRD and incubated at 37C for 1 h. The reaction was stopped by adding 4 ul of detection reagent using an FRD and after 20 min incubation at room temperature the luminescence signal was measured using a ViewLux plate reader (Perkin Elmer, Shelton, CT). Data were expressed as relative luminescence units.
Turning to `N#Cc1ccc(C(=O)O)cc1`, the “activity change, negative = inhibition” value was -9.45% (inactive).

In the case of `COc1cc2c(cc1OC)C(=O)CC2`, the “activity change, negative = inhibition” value was 6.59% [at 53 µM] (inactive).

`CC(=O)NCc1c(I)c(NC(C)=O)c(I)c(C(=O)O)c1I`: the “activity change, negative = inhibition” value is -2.95% [at 53 µM] (inactive).

As for `C=C1CC/C=C(\C)CC[C@@H]2[C@@H]1CC2(C)C`, the “activity change, negative = inhibition” value is -4.68% (inactive).

As for `CCCCCCCCSCC`, the “activity change, negative = inhibition” value is -3.13% (inactive).

As for `COc1cc(C(=S)N2CCOCC2)cc(OC)c1OC`, the “activity change, negative = inhibition” value is -2.37% [at 53 µM] (inactive).

Turning to `CCCCCCOC(=O)CC`, the “activity change, negative = inhibition” value was -0.148% (inactive).

As to `CCCCCCOc1ccccc1C(N)=O`, the Potency is 8.71 µM (active).

Turning to `CC1=CCC(C(C)C)=CC1`, the “activity change, negative = inhibition” value was -6.3% (inactive).

For `CCCCC(CC)COCCO` (stereo not given), the “activity change, negative = inhibition” value was -9.72% (inactive).

Consider `CC(C)c1ccc2cc(C(C)C)ccc2c1`, for which the “activity change, negative = inhibition” value was -14.8% (inactive).

For `CC(C)OC(=O)CCCCC(=O)OC(C)C`, the “activity change, negative = inhibition” value was 1.22% (inactive).

Turning to `CCOC(=O)[C@H](CCc1ccccc1)N[C@@H](C)C(=O)N1C(=O)N(C)C[C@H]1C(=O)O`, the “activity change, negative = inhibition” value is 23% [at 53 µM] (inactive).

Turning to `CC(=C(CCOC(=O)C(C)C)SSC(CCOC(=O)C(C)C)=C(C)N(C=O)Cc1cnc(C)nc1N)N(C=O)Cc1cnc(C)nc1N`, the “activity change, negative = inhibition” value is -7.85% [at 53 µM] (inactive).

In the case of `CCCOC(=O)C(C)O` (stereo not given), the “activity change, negative = inhibition” value was -18% (inactive).

For `Cc1cc(C(C)(C)C)c(O)c(C)c1CC1=NCCN1`, the “activity change, negative = inhibition” value was -1.5% [at 53 µM] (inactive).

Consider `CC(=O)Nc1cccc(C)c1`, for which the “activity change, negative = inhibition” value was -15.6% (inactive).

Take `O=C1CCCC(=O)O1`: the Potency is 12.6 µM (active).

Take `CCCCCCCCOS(=O)(=O)O`: the Potency was 28.3 µM (active).

`CCCCCCCCCCCCCC`: the “activity change, negative = inhibition” value is -2.87% (inactive).

On to `O=S(=O)(O)c1ccc2cc(O)c(S(=O)(=O)O)cc2c1`, for which the “activity change, negative = inhibition” value was -10.9% (inactive).

`COc1cc(N)ccc1C`: the Potency is 6.26 µM (active).

Regarding `CN(CCOc1ccc(NS(C)(=O)=O)cc1)CCc1ccc(NS(C)(=O)=O)cc1`, the “activity change, negative = inhibition” value was -9.97% [at 53 µM] (inactive).

Turning to `NNc1nnc(NN)c2ccccc12`, the Potency was 34.7 µM (active).

On to `CC(=O)CCCCn1c(=O)c2c(ncn2C)n(C)c1=O`, for which the “activity change, negative = inhibition” value is 2.84% [at 53 µM] (inactive).

Turning to `CCc1ccc(C=O)cc1`, the “activity change, negative = inhibition” value is -7.72% (inactive).

For the compound `COC(=O)c1ccccc1C(=O)c1ccc(OCCN2CCCCC2)cc1`, the “activity change, negative = inhibition” value is -9.02% [at 53 µM] (inactive).

Turning to `O=Cc1ccc(Cl)c(Cl)c1`, the “activity change, negative = inhibition” value is -3.35% (inactive).

As for `Cc1ccc(S(=O)(=O)O)c(C)c1`, the “activity change, negative = inhibition” value was -14.6% (inactive).

Turning to `OC[C@H](Cc1cccc(O)c1)[C@H](CO)Cc1cccc(O)c1`, the Potency is 23 µM (active).

As for `CCCCCCCCCC(C)=O`, the “activity change, negative = inhibition” value is -10.1% (inactive).

On to `OCCC(F)(F)C(F)(F)C(F)(F)C(F)(F)C(F)(F)C(F)(F)C(F)(F)C(F)(F)F`, for which the “activity change, negative = inhibition” value was -10.1% (inactive).

On to `Cc1cccc(C)c1NC(=O)c1ccccc1C(=O)O`, for which the “activity change, negative = inhibition” value was 6.94% [at 53 µM] (inactive).

Turning to `COc1ccc(OC)c(Cl)c1`, the “activity change, negative = inhibition” value is -14.6% (inactive).

Regarding `CN=C(NC#N)Nc1ccc(C2=NNC(=O)CC2C)cc1` (stereo not given), the “activity change, negative = inhibition” value is 2.23% [at 53 µM] (inactive).

`O=C1c2cccc3c2[C@H](CCC3)CN1[C@@H]1CN2CCC1CC2`: the “activity change, negative = inhibition” value was 0.625% [at 53 µM] (inactive).

With `CC(=O)Nc1ccc(S(=O)(=O)Nc2ccc([N+](=O)[O-])cc2)cc1`, the Potency was 13.8 µM (active).

With `CCn1ccc(NS(=O)(=O)c2ccc(N)cc2)nc1=O`, the “activity change, negative = inhibition” value was 26.7% [at 53 µM] (inactive).

As for `C=Cc1ccccn1`, the “activity change, negative = inhibition” value is 2.54% (inactive).

As for `C=C(C)C(=O)OCC(C)(C)COC(=O)C(=C)C`, the “activity change, negative = inhibition” value is -27.6% (inactive).

The record behind these values is PubChem BioAssay (Tox21).
